Assay results taken from PubChem BioAssay AID1851 (National Center for Advancing Translational Sciences (NCATS), 2009).
Among all 16,000 compounds or so, about 5,800 (36%) were called active. Another 23% or so got no clear call; they are omitted. Calls follow the shape of the dose curve; as a rule, active = well fitted curve in the direction sought with a large enough effect; inconclusive = small, poorly fitted or top-dose-only effect, or effect the other way; inactive = no such curve, though single readings can be large or run the other way. The list shows a part of the results.

Each molecule was assayed against Cytochrome P450 2C19 (Homo sapiens) (UniProt P33261) (assay: Cytochrome panel assay with activity outcomes). Details: recombinant CYP, pro-luciferin dealkylation, luminescence, p450-cyp2c19; series mostly up to 57.1 µM.
Cytochrome P450 2C19 (Homo sapiens), sequence (P33261 whole entry, looked up): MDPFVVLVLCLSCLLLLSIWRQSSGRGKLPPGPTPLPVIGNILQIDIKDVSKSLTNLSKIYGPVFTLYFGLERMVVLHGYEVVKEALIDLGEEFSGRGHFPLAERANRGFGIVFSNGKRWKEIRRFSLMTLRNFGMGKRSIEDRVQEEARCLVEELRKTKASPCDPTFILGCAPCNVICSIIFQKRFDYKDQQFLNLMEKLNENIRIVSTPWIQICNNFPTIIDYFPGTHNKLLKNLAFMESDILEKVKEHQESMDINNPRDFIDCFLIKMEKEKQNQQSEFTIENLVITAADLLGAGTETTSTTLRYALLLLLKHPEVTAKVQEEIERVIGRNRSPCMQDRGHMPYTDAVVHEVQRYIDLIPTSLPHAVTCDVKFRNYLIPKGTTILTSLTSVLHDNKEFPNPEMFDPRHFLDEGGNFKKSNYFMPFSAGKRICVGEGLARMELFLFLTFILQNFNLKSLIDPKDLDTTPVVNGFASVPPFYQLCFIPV
% is scaled to controls: 0 for no effect and ±100 for the full control effect.

Structure (SMILES) | AC50 | activity, negative = inhibition
O=C1CN(C(=O)c2ccc(Br)o2)C(c2ccc(F)cc2)c2cc(Cl)ccc2N1 (centres undefined) | 7.94 µM (active) | –
CC(=O)N1CCC2(CCN(Cc3ccccc3)CC2)CC1 | inactive | –
COc1cc(O)c2c(O)c3c(c4c2c1[C@@]1(C4)C(C)=CCCC1(C)C)[C@H](O)[C@@]1(O)CC(=O)C(C(N)=O)=C(O)[C@]1(O)C3=O | 2.51 µM (active) | –
CC1=NNC(=S)NCCCN2CCN(CCCNC(=S)NN=C(C)C=NNC(=S)NCCCN3CCN(CCCNC(=S)NN=C1)CC3)CC2 | – | 27% [at 11.4 µM] (inactive)
O=C(/C=C\NCC(=O)c1ccccc1)c1ccccc1 | 3.98 µM (active) | –
Clc1cccc(N/N=C/c2ccc(N3CCOCC3)cc2)c1 | 10 µM (active) | –
Cc1ccc(-n2c(SCc3ccc([N+](=O)[O-])cc3)nc3ccccc3c2=O)cc1 | inactive | –
O=C(O)C(Sc1ccc(Cl)cc1)Sc1ccc(Cl)cc1 | 0.1 µM (active) | –
COc1ccc(C(=O)N2CCC[C@@]3(CCN(Cc4ccccc4)C3)C2)cc1 | inactive | –
COc1ccc(C2=C(C#N)C(=O)OC2)cc1 | inactive | –
O=C(NCC1CCCO1)c1cc(-c2ccc(Cl)cc2Cl)on1 (centres undefined) | 15.8 µM (active) | –
CC(=O)Nc1cccc(N2C(=O)CCC2=O)c1 | inactive | –
Cc1c(NC(=O)CN2C(=O)C3C4C=CC(C4)C3C2=O)c(=O)n(-c2ccccc2)n1C (centres undefined) | inactive | –
O=C1CC(c2cccc(F)c2)SC(N(c2ccccc2)c2ccccc2)=N1 (centres undefined) | 5.01 µM (active) | –
COc1ccc2[nH]cc(CCNc3ncncc3-c3ccccc3CN(C)C)c2c1 | 10 µM (active) | –
CCC[C@@H]1C[C@@]1(CCC)C(NC(=O)OCc1ccccc1)c1ccc(-c2ccccc2)cc1 (some centres undefined) | 1.26 µM (active) | –
O=C(O)[C@@H](O)[C@@H](O)[C@H](O)[C@H](O)CO | – | 2.53% [at 11.4 µM] (inactive)
Cc1nn(-c2ccc(F)cc2)c(Cl)c1/C=C(\CCC(=O)O)c1nc2ccccc2s1 | 15.8 µM (active) | –
CC(C)(CO)N1CCN(C(=S)Nc2ccccc2)CC1 | – | 4.38% [at 11.4 µM] (inactive)
COc1cc(CNCc2cccs2)ccc1OCC(=O)NC(C)(C)C | 14.1 µM (active) | –
Cn1cccc1C(=O)N1CCC[C@@]2(CCN(c3ccncc3)C2)C1 | 6.31 µM (active) | –
Cc1ccc(NC(=O)CN2C(=O)S/C(=C\c3cccn3C)C2=O)cc1 | inactive | –

Structure (SMILES) | AC50 | activity, negative = inhibition
CC(C)NC(=O)N1CCC2(CC1)CCN(C(=O)c1cc(C(F)(F)F)cc(C(F)(F)F)c1)CC2 | inactive | –
CCc1ccccc1NC(=O)C(C)n1nc([N+](=O)[O-])c(Br)c1C (centres undefined) | 2.51 µM (active) | –
Cc1cnc(CNc2ncncc2-c2ccccc2CN(C)C)cn1 | inactive | –
Cc1ccc(OCCCN2C(=O)C(=O)c3cccc(C)c32)cc1 | 3.98 µM (active) | –
C=CCNC(=O)c1ccccc1Cl | inactive | –
Cc1ccc(CSc2nnc3c(n2)OC2(Nc4ccccc4-3)C(=O)Nc3ccc(F)cc32)cc1 (centres undefined) | 10 µM (active) | –
CN(C)c1ccc(/C=C2/C(=O)Nc3ccccc32)cc1 | inactive | –
COc1ccccc1CN1CCC2(CC1)CCN(S(C)(=O)=O)CC2 | inactive | –
COc1cc2nc(SCc3ccc(Cl)cc3Cl)n(Cc3cccs3)c(=N)c2cc1OC | 2.51 µM (active) | –
Cc1ccc(CNC(=O)C2CC(c3ccccc3[N+](=O)[O-])=NO2)cc1 (centres undefined) | 3.16 µM (active) | –
CCC(C(=O)NC(C)(C)C)N(C(=O)Cn1nnc(-c2cccs2)n1)c1cnc2ccccc2c1 (centres undefined) | 31.6 µM (active) | –
COC(=O)N/N=C\C=C\c1ccc2c(c1)OCO2 | inactive | –
COCCNc1ncnc2ccc(-c3ccc(C(=O)N(C)C)cc3)cc12 | inactive | –
O=C(CN1C(=O)c2ccccc2C1=O)NCC(=O)OCC(=O)c1ccc(Br)cc1 | inactive | –
CC(=O)C[C@H](c1ccc([N+](=O)[O-])cc1)c1c(O)c2ccccc2oc1=O | inactive | –
Cc1ccc(COn2c(-c3ccc(Cl)cc3)nc3ccc([N+](=O)[O-])cc32)cc1 | inactive | –
Nc1ccc(S(=O)(=O)NC(=O)c2ccccc2)cc1 | inactive | –
C[C@@H](C(=O)NCc1ccccn1)[C@H]1C[C@]1(C)[C@H](NC(=O)OCc1ccccc1)c1ccccc1 | 2 µM (active) | –
CCOC(=O)c1c(C)nc2sc3c(=O)n(-c4ccc(C(C)=O)cc4)nnc3c2c1-c1ccc(Cl)cc1 | inactive | –
O=C(Nc1cccc2ccccc12)/C(=C/c1ccc([N+](=O)[O-])cc1)NC(=O)c1ccccc1 | 7.94 µM (active) | –
Clc1ccc(Cn2c(-c3cccnc3Cl)nc3ccccc32)c(Cl)c1 | 0.891 µM (active) | –
Cc1cccc(NC(=O)NNC(=O)c2cc(-c3ccccc3Cl)nc3ccccc23)c1 | 3.16 µM (active) | –

Structure (SMILES) | AC50 | activity, negative = inhibition
COc1cc2c(C(=O)N3CCN(C)CC3)c(C)n(-c3ccccc3)c2cc1Br | 28.2 µM (active) | –
CCOC(=O)c1cc(-c2ccccc2)sc1NC(=O)C(C)(C)C | inactive | –
COc1cc(-c2nc3ccccn3c2/N=C/c2ccccc2)ccc1O | 10 µM (active) | –
O=C(c1cccc(F)c1)N1CCC[C@@]2(CCN(c3ccccc3)C2)C1 | inactive | –
CC1CCCC(n2c(=S)[nH]c3ccccc3c2=O)C1C (centres undefined) | 0.1 µM (active) | –
COCCn1c(=O)c(-c2cc(F)cc(F)c2)nc2cnc(N(C)C)nc21 | inactive | –
COc1ccc(CC(=O)Nc2cccc(/C(C)=N/NC(=O)c3cccc([N+](=O)[O-])c3)c2)cc1 | 14.1 µM (active) | –
CCC(C)(C)n1nnnc1C(c1ccc(C)cc1)N1CCC(C)CC1 (centres undefined) | 14.1 µM (active) | –
COc1cccc(-c2cc(NCc3ccccc3)ncn2)c1 | 7.94 µM (active) | –
COc1ccc(C(=O)c2cnc3ccccc3c2-c2ccccc2)cc1 | 5.01 µM (active) | –
Cc1ccccc1OCC(=O)N/N=C1\CCOc2c(C)cccc21 | inactive | –
O=C(c1cnccn1)N1CCC2(CC1)CN(C(c1ccccc1)c1ccccc1)C2 | inactive | –
Cc1nc2cnc(Oc3cccc(Cl)c3)nc2n(CCC#N)c1=O | inactive | –
COc1ccccc1-c1nccc(NCc2ccccc2)n1 | 7.94 µM (active) | –
Cc1ccc(NC(=O)CCSc2nnc3ccccn23)cc1 | 0.794 µM (active) | –
O=S(=O)(Nc1ccc2c(c1)OCCO2)c1cccc2cccnc12 | 3.55 µM (active) | –
COc1cccc(/C=N/n2nnc3c(cnn3-c3ccccc3)c2=O)c1 | inactive | –
Cc1c(C(=O)NN2CCN(C)CC2)cccc1[N+](=O)[O-] | inactive | –
CC(=O)NCCNc1nc(-c2ccc(N(C)C)cc2)nc2ccccc12 | inactive | –
Cc1cccc(NC(=O)Cn2cccc2)c1 | 15.8 µM (active) | –
